Data reported in PubChem BioAssay (Tox21).
Results filed as inconclusive are left out. Where a call stands in place of a potency, no number is given. Calls of active or inactive are those of the source. The call rests on the fitted dose curve; in most records, active means well fitted cell-killing curve with a large enough effect in the repeat runs; inconclusive means weak or mixed curves, or effect the other way; inactive means flat fitted curve, though single readings scatter.
Potency means the concentration at half of the fitted maximal effect.

Assay: cAMP Responsive Elements (CRE) small molecule antagonists, cell-based qHTS assay: qHTS cell viability counter screen (AID 2060913); further: nearly all actives have a fitted effect of over 40% in size
Conditions: CRE-bla HEK293T viability, CellTiter-Glo luminescence, 5 h; series mostly up to 92.4 µM
Source text: U.S. Tox21 Program National Center for Advancing Translational Sciences [NCATS] Division of Preclinical Innovation [DPI] U.S. Environmental Protection Agency [EPA] National Institutes of Environmental Health Sciences [NIEHS] National Toxicology Program [NTP] U.S. Food and Drug Administration [FDA] Tox21 Assay Overview: CREB (cyclic-AMP Responsive Element Binding Protein) is a cellular transcription factor. It binds to certain DNA sequences called cAMP Responsive Elements (CRE) and regulates the transcription of the genes. […] This cell line can be used to find agonists/antagonists of the cyclic AMP signaling pathway. The activation of the report gene under culture conditions can be detected by fluorescence intensity. This cell line has been used to screen the Tox21 10K compound library to identify agonists that induce oxidative stress. The cytotoxicity of the Tox21 compound library against the CRE-bla cell line was tested in parallel by measuring the cell viability using CellTiter-Glo assay (Promega, Madison, WI) in the same wells.
Tox21 Assay Protocol Summary: CRE-bla Hek 293T cells were suspended in assay medium (DMEM containing 10% dialyzed FBS, 0.1 mM NEAA, 1 mM sodium pyruvate and 25 mM HEPES) and dispensed at 2,000 cells/4 uL /well into 1536-well black wall/clear bottom plates using a Multidrop Combi (ThermoFisher Scientific, Waltham, MA) dispenser. After the assay plates were incubated at 37 C/5% CO2 for 18 hrs, 23 nL of compounds dissolved in DMSO, positive controls or DMSO only was transferred to the assay plate by a pintool workstation (Kalypsys, San Diego, CA), followed by addition of 1 uL of 1.25uM NKH477 (0.25 uM as final concentration) in assay medium using a Flying Reagent Dispenser (Aurora Discovery, San Diego, CA). The plates were incubated at 37 C and 5% CO2 for 3 hrs. Then 1 uL of LiveBLAzer B/G FRET substrate (Invitrogen, Carlsbad, CA) was added to each well using Bioraptr Flying Reagent Dispenser (FRD, Aurora Discovery, San Diego, CA). The plates were incubated at room temperature for 2 h, then fluorescence intensities were measured using an Envision plate reader (PerkinElmer, Shelton, CT) at Excitation 405nm, Emission 460nm and 530nm. The % activity was determined from the ratio of 460nm/530nm. For cell viability readout that measures cytotoxicity, 4 uL /well of CellTiter-Glo reagent was added into the assay plates using Bioraptr FRD. After 30 min incubation at room temperature, the luminescence intensity in the assay plates was measured using a ViewLux (PerkinElmer, Shelton, CT) plate reader.
With `C/C=C/C=O` the Potency was “inactive”.
For `ClCC(Cl)CCl`, the Potency was “inactive”.
With `Nn1cnnc1` the Potency was “inactive”.
With `COc1ccc(OC)c(CC(C)N)c1` (stereo not given) the Potency was “inactive”.
With `CCC(C)(c1ccc(O)cc1)c1ccc(O)cc1` the Potency was “inactive”.
In the case of `CCC[CH2][Sn]([CH2]CCC)([CH2]CCC)[CH2]CCC`, the Potency is reported as “inactive”.
With `CC(C)CCCCCOC(=O)c1ccccc1C(=O)OCCCCCC(C)C` the Potency was “inactive”.
With `O=C(O)c1ccccc1C(=O)Nc1cccc2ccccc12` the Potency was “inactive”.
In the case of `N#Cc1ccc(N(CC(N)=O)CC(F)(F)F)cc1C(F)(F)F`, the Potency is reported as “inactive”.
For `C[C@]12CCC(=O)C(O)=C1CC[C@@H]1[C@@H]2CC[C@]2(C)C(=O)CC[C@@H]12`, the Potency was “inactive”.
With `CC(C)=CC1C(C(=O)OC(C#N)c2cccc(Oc3ccccc3)c2)C1(C)C` (stereo not given) the Potency was “inactive”.
With `ClCBr` the Potency was “inactive”.
In the case of `Oc1ccc(Cl)c(Cl)c1Cl`, the Potency is reported as “inactive”.
For `C=CCN(CC=C)C(=O)C(Cl)Cl`, the Potency was “inactive”.
For `CC(=O)O[C@H]1CC[C@@]2(C)C(=CC[C@@H]3[C@@H]2CC[C@]2(C)C(=O)CC[C@@H]32)C1`, the Potency was “inactive”.
For `O=Cc1ccccc1`, the Potency was “inactive”.
For `CN1C[C@H](CNC(=O)OCc2ccccc2)C[C@@H]2c3cccc4c3c(cn4C)C[C@H]21`, the Potency was “inactive”.
In the case of `CNC(=O)Oc1cccc(C(C)C)c1`, the Potency is reported as “inactive”.
With `CC(=O)[O-].CC(=O)[O-].CC(=O)[O-].[Cr+3]` the Potency was “inactive”.
For `Nc1ccc(Cl)c(Cl)c1`, the Potency was “inactive”.
In the case of `BrC(Br)C(Br)(Br)Br`, the Potency is reported as “inactive”.
In the case of `Cc1ccc(S(=O)(=O)N[C@@H](CCCCN)C(=O)CCl)cc1`, the Potency is reported as “inactive”.
In the case of `O=C(O)c1ccccc1O`, the Potency is reported as “inactive”.
With `ClCc1ccccc1Cl` the Potency was “inactive”.
In the case of `CN(CCCC(=O)c1cccnc1)N=O`, the Potency is reported as “inactive”.
With `COc1cnc(OC)n2nc(NS(=O)(=O)c3c(OCC(F)F)cccc3C(F)(F)F)nc12` the Potency was “inactive”.
In the case of `O=C(Cl)CCl`, the Potency is reported as “inactive”.
With `Nc1c(Cl)cc([N+](=O)[O-])cc1Cl` the Potency was “inactive”.
With `Oc1ccc(I)cc1` the Potency was “inactive”.
For `NNC(=S)NN`, the Potency was “inactive”.
For `CCO/N=C(\CC)C1=C(O)CC(c2c(C)cc(C)cc2C)CC1=O` (stereo not given), the Potency was “inactive”.
In the case of `CC(C)(c1ccc(O)c(-c2ccccc2)c1)c1ccc(O)c(-c2ccccc2)c1`, the Potency is reported as 61.1 µM (active).
For `CCSC(=O)N1CCCCCC1`, the Potency was “inactive”.
In the case of `CCOC(=O)NC(=S)Nc1ccccc1NC(=S)NC(=O)OCC`, the Potency is reported as “inactive”.
With `CC(C)(C)C(=O)Cl` the Potency was “inactive”.
With `CSc1nnc(C(C)(C)C)c(=O)n1N` the Potency was “inactive”.
With `ClCOCCl` the Potency was “inactive”.
With `OCC(Cl)CCl` (stereo not given) the Potency was “inactive”.
In the case of `CCNc1nc(Cl)nc(NC(C)C)n1`, the Potency is reported as “inactive”.
In the case of `CCCCOP(=O)(CCCC)OCCCC`, the Potency is reported as “inactive”.
